Experimental data from PubChem BioAssay AID651674 (The Scripps Research Institute Molecular Screening Center, 2012).
Screen size: about 2,200 compounds; about 1,700 (77%) were called active. So high a share suggests a set chosen from earlier hits. Only a sample is shown. Unmarked numbers belong to inactive results.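 Rule for the calls: active = mean inhibition across replicate wells exceeding the computed hit threshold (cut at about 13% in these data); inactive = the rest.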

The molecules below were run against Hepatocyte nuclear factor 4-alpha (Homo sapiens) (UniProt P41235) (assay: blockers of HNF4 self-association – biochemical, split-luciferase complementation, luminescence, counter-screen for ABHD5-PLIN5 interaction inhibitor project (AID 651674;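 note: light from luciferase halves that rejoin when HNF4 fusion proteins dimerize; 0% = DMSO only wells and the 100% control is not given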)). Settings: HNF4 dimerization, at 4 µM, active compounds read high.
Sequence of Hepatocyte nuclear factor 4-alpha (Homo sapiens) (P41235 whole entry, looked up, the tested form may be a part): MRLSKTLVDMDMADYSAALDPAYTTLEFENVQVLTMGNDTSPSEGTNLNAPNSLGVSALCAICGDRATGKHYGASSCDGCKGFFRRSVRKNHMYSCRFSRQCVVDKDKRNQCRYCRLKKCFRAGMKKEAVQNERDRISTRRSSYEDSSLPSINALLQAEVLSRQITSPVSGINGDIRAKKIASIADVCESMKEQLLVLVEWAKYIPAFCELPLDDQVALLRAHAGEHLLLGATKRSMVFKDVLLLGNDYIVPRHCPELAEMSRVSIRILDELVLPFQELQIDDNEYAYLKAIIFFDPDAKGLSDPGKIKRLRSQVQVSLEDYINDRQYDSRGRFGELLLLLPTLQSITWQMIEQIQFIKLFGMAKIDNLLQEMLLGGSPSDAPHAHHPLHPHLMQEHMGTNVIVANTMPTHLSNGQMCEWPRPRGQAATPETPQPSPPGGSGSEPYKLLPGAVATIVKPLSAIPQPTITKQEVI
In the case of `CCN1CCC(O)(/C=C/c2ccc(C)cc2)C(C(=O)/C=C/c2ccc(C)cc2)C1` (configuration not stated), the inhibition was 85.5% (active).
`O=C(NNc1c2ccccc2nc2ccccc12)c1cc2ccccc2cc1O` was tested, and the inhibition was 23.8% (active).
For `Cc1cccc(C)c1NC(=O)C(c1ccc(C(F)(F)F)cc1)n1c(=O)c(-c2ccco2)nc2ccccc21` (configuration not stated), the inhibition was 15.7% (active).
`O=C(/C=C/c1ccc(Cl)c([N+](=O)[O-])c1)c1ccc(O)cc1` was tested, and the inhibition was 72.8% (active).
Work on `O=C(Cn1nc(CNc2ccc(Cl)cc2)[n+]2c1CCCCC2)c1ccc(Cl)cc1` yielded an inhibition of 6.95%.
`N#Cc1ccccc1S(=O)(=O)N1CCN(Cc2c(O)ccc3ccccc23)CC1` was tested, and the inhibition was 86.6% (active).
For `CCCOc1ccc(C(=O)C(CCC(CNCC)C(=O)c2ccc(OCCC)cc2)CNCC)cc1` (configuration not stated), the inhibition was 24.2% (active).
`COC(=O)/C=C\C(=O)Nc1cccc([N+](=O)[O-])c1` was tested, and the inhibition was 109% (active).
With `CC1=CC(C)(C)Nc2ccc(OC(=O)CN3C(=O)C4CCCCC4C3=O)cc21` (configuration not stated) the inhibition was 52.3% (active).
With `Cc1cccc(C=CC(=O)c2ccc(Cl)cc2)c1` the inhibition was 67.2% (active).
`COC(=O)c1nc(NC(=O)c2ccc(C(C)(C)C)cc2)n[nH]1` showed an inhibition of 4.25%.
For `O=[N+]([O-])/C=C/c1ccc2c(ccn2Cc2ccccc2)c1`, the inhibition was 108% (active).
`CCC(C(=O)OCCN(CC)CC)c1ccccc1` (configuration not stated) was tested, and the inhibition was 32.3% (active).
`Cc1ccc(Cc2c(-c3ccco3)nc3ccc(Cl)cn23)cc1` was tested, and the inhibition was 47.3% (active).
In the case of `N#Cc1ccc(C(C(=O)NCc2ccccc2)n2c(=O)c(-c3ccco3)nc3ccccc32)cc1` (configuration not stated), the inhibition was 46.7% (active).
In the case of `Cc1ccc(NC(=O)Cn2sc3ccccc3c2=O)cc1`, the inhibition was 118% (active).
With `CC(=O)c1ccc(NC(=O)CCc2nnc3ccc(NCc4ccco4)nn23)cc1` the inhibition was 2.03%.
With `C[C@@H](CN1CCC[C@H]1CN1C(N)=NC[C@@H]1Cc1ccccc1)N1C[C@@H](Cc2ccccc2)N(CCCC2CCCC2)C1=N` the inhibition was 6.92%.
With `O=C1C=C(c2ccc(Cl)cc2)C(=O)N1Nc1ccccc1` the inhibition was 107% (active).
In the case of `CCS(=O)(=O)Nc1ccc(C2=NN(S(=O)(=O)c3ccc(F)cc3)C(c3ccco3)C2)cc1` (configuration not stated), the inhibition was 9.93%.
Work on `O=C(NNc1ccccn1)c1ccc(Cl)nc1` yielded an inhibition of -6.91%.
`Cc1cccc(NC(=O)c2ccc3nsnc3c2)c1C` gave an inhibition of -0.5%.
`COc1cccc2sc(N(CCCN(C)C)C(=O)C(c3ccccc3)c3ccccc3)nc12` showed an inhibition of 6.22%.
With `Cc1[nH]c(=O)c(C(=O)/C=C/c2ccccc2)c2c1CCCC2` the inhibition was 37.9% (active).
In the case of `O=C(CCl)Nc1ccc(Sc2ccc(NC(=O)CCl)cc2)cc1`, the inhibition was 28% (active).
For `O=C(N/N=C/C=C/c1ccco1)c1cccs1`, the inhibition was 39% (active).
`O=C(/C=C/c1ccc(Cl)cc1Cl)c1cccnc1` was tested, and the inhibition was 105% (active).
In the case of `COc1ccc2c(c1)c(=Cc1ccc(N(C)C)cc1)c1cc(-c3ccccc3)[n+](C)n12`, the inhibition was 18.1% (active).
`C=C1C(=O)[C@]23C[C@H]1CCC2[C@@]1(C)C(C[C@@H]3O)[C@](C)(C(=O)O)CC[C@@H]1O` (some centres not stated) was tested, and the inhibition was 85.8% (active).
`O=C1C(Cl)=C(Oc2ccccc2)C(=O)c2ccccc21` was tested, and the inhibition was 105% (active).
For `O=C(Nc1ccccc1Cl)/C(Cl)=C(\Cl)S(=O)c1ccccc1` (configuration not stated), the inhibition was 108% (active).
For `Cc1cc(C)nc(S/C=C/C(=O)c2ccccc2)n1`, the inhibition was 106% (active).
With `O=C(CCN1CCc2ccccc2C(O)(c2ccccc2)C1)c1ccc2c(c1)OCCO2` (configuration not stated) the inhibition was 100% (active).
`CCN1/C(=C\c2ccc3ccccc3[n+]2CC)Sc2cc(C)ccc21` was tested, and the inhibition was 22.4% (active).
`C=C(C)C(=O)O[C@H]1C/C(C)=C\C(=O)/C=C(\C)[C@H](O)[C@@H]2OC(=O)C(=C)[C@@H]21` was tested, and the inhibition was 54.8% (active).
With `Cc1nnnn1/C(=C\c1ccccc1)C(=O)OCC(=O)N1CC2(C)CC1CC(C)(C)C2` (configuration not stated) the inhibition was 46.1% (active).
In the case of `C[C@@H]1C[C@@H]2O[C@H]2/C=C\C=C\C(=O)Cc2c(Cl)c(O)cc(O)c2C(=O)O1`, the inhibition was 47.9% (active).
`COCCN(CCOC)c1nc(N)c2c(N)nc3c(c2c1C#N)CC(=O)N3Cc1ccc(Cl)cc1` showed an inhibition of 9.32%.
In the case of `Cc1cc2c(c(=O)n1Cc1ccco1)C(c1ccccc1)C(C#N)=C(N)O2` (configuration not stated), the inhibition was 24.5% (active).
Work on `CC1Cc2ccccc2N1CC(=O)Nc1ccc(S(N)(=O)=O)cc1` (configuration not stated) yielded an inhibition of -0.75%.
`OC(CNCC1CCCO1)Cn1c2ccc(Br)cc2c2cc(Br)ccc21` (configuration not stated) gave an inhibition of -1.25%.
In the case of `Cc1ccc(NC(=O)c2cc(-c3ccc(C)o3)nc3ccccc23)nc1`, the inhibition was 44.1% (active).
In the case of `CC1=CC(C)(C)Nc2ccc(OC(=O)C(Cc3ccccc3)N3C(=O)C4CCCCC4C3=O)cc21` (configuration not stated), the inhibition was 15.7% (active).
For `COc1ccccc1-n1nnnc1S(=O)(=O)Cc1ccc(Cl)cc1`, the inhibition was 32.1% (active).
`COc1ccc(-n2cc(CNC3CCOCC3)c(-c3cccc(F)c3)n2)cc1` gave an inhibition of -1.5%.
For `Cc1cccc(NC(=O)c2nc(S(=O)(=O)Cc3ccccc3)ncc2Cl)c1`, the inhibition was 85.1% (active).
`Cc1cccc(C)c1NC(=O)C(c1cccc2ccccc12)n1c(=O)c(-c2ccco2)nc2ccccc21` (configuration not stated) was tested, and the inhibition was 5.63%.
